Assay [1] concerns the target Macrophage colony-stimulating factor 1 receptor (Homo sapiens) (UniProt P07333). To be noted: at 1 µM.
Assay [2] shares this target. The conditions noted are these: at 10 µM.
The target in assay [3] is Tyrosine-protein kinase Fyn (Homo sapiens) (UniProt P06241). To be noted: at 1 µM.
For assay [4] the target is unchanged. The conditions noted are these: at 10 µM.
Assay [5] concerns the target T1, Mitogen-activated protein kinase kinase kinase kinase 2 (Homo sapiens) (UniProt Q12851).
T1 sequence (whole entry): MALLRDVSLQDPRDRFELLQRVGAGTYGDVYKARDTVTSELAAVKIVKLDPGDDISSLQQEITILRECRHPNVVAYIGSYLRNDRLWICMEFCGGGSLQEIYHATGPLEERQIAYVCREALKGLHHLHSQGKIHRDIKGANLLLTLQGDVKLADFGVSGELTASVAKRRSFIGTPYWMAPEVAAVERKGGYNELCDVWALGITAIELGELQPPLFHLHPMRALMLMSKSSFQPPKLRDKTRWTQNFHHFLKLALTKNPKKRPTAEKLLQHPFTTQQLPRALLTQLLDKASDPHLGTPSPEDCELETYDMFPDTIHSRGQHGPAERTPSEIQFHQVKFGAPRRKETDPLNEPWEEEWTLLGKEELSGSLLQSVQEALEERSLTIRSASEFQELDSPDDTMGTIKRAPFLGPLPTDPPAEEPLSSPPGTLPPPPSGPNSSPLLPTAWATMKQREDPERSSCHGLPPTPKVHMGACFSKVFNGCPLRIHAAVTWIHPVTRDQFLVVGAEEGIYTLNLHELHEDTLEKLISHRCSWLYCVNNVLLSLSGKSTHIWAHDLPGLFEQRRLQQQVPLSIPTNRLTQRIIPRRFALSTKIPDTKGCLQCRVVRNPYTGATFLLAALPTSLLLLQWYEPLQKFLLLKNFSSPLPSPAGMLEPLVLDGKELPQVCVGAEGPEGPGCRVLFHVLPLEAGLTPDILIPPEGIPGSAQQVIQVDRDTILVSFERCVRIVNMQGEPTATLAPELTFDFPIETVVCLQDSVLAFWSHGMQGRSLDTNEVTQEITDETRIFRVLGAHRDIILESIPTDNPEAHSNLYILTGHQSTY
The conditions noted are these: at 1 µM.

Assay [6] has as its target T1, Mitogen-activated protein kinase kinase kinase kinase 2 (Homo sapiens). The conditions noted are these: at 10 µM.
In assay [7] the target is G protein-coupled receptor kinase 5 (Homo sapiens) (UniProt P34947). The conditions noted are these: at 10 µM.
Sequence of G protein-coupled receptor kinase 5 (Homo sapiens) (P34947 whole entry, looked up): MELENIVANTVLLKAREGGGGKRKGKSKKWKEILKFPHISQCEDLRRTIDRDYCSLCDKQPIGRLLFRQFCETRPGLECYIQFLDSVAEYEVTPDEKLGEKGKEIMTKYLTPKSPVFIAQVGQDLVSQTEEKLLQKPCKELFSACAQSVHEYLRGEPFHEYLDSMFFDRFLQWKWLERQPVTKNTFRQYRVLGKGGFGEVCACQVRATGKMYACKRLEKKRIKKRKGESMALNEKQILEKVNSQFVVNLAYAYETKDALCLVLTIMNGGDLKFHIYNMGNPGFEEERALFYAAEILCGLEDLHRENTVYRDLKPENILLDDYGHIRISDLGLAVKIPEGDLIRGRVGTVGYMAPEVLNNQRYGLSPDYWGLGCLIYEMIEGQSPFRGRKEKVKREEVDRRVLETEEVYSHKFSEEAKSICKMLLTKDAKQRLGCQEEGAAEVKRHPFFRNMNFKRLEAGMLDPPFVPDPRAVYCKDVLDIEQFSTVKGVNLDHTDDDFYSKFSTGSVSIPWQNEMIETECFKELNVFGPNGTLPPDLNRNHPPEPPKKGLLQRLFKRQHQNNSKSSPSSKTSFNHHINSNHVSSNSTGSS
Assay [8] has as its target G protein-coupled receptor kinase 6 (Homo sapiens) (UniProt P43250). The conditions noted are these: at 10 µM.
Assay [9] deals with T2, Rhodopsin kinase GRK7 (Homo sapiens) (UniProt Q8WTQ7).
T2 sequence (whole entry): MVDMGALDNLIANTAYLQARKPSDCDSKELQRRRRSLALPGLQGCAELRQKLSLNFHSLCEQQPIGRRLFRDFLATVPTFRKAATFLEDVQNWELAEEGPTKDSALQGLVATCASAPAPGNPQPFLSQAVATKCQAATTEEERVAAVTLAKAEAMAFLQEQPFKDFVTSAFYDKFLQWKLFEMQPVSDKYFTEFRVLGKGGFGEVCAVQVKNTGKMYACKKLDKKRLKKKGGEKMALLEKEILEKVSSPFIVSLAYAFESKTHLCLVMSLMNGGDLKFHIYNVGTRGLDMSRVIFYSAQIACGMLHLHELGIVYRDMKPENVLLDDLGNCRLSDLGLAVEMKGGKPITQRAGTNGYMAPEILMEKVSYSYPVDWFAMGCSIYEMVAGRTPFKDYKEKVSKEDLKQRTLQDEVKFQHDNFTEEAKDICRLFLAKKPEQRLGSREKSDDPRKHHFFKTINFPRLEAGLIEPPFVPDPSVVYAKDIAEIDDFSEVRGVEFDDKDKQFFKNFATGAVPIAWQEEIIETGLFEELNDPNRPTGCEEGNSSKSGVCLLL
The conditions noted are these: at 1 µM.

Assay [10] concerns the target T2, Rhodopsin kinase GRK7 (Homo sapiens). To be noted: at 10 µM.
For assay [11], the target named is Glycogen synthase kinase-3 alpha (Homo sapiens) (UniProt P49840). To be noted: at 1 µM.
Sequence of Glycogen synthase kinase-3 alpha (Homo sapiens) (P49840 2-483 limits assumed): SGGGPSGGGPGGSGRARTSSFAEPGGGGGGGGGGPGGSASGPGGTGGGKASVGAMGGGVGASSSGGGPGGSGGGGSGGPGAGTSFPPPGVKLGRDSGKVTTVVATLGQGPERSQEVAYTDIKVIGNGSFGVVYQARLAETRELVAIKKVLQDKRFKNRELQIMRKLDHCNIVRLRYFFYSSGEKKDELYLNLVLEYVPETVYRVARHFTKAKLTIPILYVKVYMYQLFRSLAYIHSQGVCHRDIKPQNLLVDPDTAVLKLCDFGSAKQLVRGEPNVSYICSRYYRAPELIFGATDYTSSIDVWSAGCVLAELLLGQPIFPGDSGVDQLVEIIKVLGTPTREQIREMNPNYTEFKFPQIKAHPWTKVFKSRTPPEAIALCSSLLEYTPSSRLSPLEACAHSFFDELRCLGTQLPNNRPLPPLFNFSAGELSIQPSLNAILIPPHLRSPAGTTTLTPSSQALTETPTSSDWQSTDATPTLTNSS
The target is the same in assay [12]. The conditions noted are these: at 10 µM.
Assay [13] addresses Glycogen synthase kinase-3 beta (Homo sapiens) (UniProt P49841). To be noted: at 1 µM.
Assay [14] has the same target. To be noted: at 10 µM.
The target in assay [15] is Homeodomain-interacting protein kinase 1 (Homo sapiens) (UniProt Q86Z02). The conditions noted are these: at 1 µM.
Assay [16] shares this target. The conditions noted are these: at 10 µM.
Assay [17] addresses Homeodomain-interacting protein kinase 2 (Homo sapiens) (UniProt Q9H2X6). To be noted: at 1 µM.
Assay [18] shares this target. To be noted: at 10 µM.
Assay [19] addresses Homeodomain-interacting protein kinase 3 (Homo sapiens) (UniProt Q9H422). The conditions noted are these: at 1 µM.
Assay [20] addresses Vascular endothelial growth factor receptor 3 (Homo sapiens) (UniProt P35916). The conditions noted are these: at 10 µM.

Sequence of G protein-coupled receptor kinase 6 (Homo sapiens) (P43250 whole entry, looked up): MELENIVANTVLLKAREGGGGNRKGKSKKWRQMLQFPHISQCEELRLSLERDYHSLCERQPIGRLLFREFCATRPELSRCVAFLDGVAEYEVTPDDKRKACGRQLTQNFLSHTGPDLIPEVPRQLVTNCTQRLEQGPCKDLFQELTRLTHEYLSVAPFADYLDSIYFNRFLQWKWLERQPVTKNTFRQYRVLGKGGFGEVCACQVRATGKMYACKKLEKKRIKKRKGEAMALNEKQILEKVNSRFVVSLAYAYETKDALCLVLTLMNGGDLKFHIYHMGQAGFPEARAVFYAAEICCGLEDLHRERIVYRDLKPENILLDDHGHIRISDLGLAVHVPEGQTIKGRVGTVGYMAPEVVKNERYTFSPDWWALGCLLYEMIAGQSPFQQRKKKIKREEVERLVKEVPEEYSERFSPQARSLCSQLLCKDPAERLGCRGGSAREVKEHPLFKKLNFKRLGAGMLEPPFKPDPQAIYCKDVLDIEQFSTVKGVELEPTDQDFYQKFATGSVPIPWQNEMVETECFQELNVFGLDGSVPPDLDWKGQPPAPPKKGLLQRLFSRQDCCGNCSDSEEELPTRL
Sequence of Homeodomain-interacting protein kinase 3 (Homo sapiens) (Q9H422 whole entry, looked up): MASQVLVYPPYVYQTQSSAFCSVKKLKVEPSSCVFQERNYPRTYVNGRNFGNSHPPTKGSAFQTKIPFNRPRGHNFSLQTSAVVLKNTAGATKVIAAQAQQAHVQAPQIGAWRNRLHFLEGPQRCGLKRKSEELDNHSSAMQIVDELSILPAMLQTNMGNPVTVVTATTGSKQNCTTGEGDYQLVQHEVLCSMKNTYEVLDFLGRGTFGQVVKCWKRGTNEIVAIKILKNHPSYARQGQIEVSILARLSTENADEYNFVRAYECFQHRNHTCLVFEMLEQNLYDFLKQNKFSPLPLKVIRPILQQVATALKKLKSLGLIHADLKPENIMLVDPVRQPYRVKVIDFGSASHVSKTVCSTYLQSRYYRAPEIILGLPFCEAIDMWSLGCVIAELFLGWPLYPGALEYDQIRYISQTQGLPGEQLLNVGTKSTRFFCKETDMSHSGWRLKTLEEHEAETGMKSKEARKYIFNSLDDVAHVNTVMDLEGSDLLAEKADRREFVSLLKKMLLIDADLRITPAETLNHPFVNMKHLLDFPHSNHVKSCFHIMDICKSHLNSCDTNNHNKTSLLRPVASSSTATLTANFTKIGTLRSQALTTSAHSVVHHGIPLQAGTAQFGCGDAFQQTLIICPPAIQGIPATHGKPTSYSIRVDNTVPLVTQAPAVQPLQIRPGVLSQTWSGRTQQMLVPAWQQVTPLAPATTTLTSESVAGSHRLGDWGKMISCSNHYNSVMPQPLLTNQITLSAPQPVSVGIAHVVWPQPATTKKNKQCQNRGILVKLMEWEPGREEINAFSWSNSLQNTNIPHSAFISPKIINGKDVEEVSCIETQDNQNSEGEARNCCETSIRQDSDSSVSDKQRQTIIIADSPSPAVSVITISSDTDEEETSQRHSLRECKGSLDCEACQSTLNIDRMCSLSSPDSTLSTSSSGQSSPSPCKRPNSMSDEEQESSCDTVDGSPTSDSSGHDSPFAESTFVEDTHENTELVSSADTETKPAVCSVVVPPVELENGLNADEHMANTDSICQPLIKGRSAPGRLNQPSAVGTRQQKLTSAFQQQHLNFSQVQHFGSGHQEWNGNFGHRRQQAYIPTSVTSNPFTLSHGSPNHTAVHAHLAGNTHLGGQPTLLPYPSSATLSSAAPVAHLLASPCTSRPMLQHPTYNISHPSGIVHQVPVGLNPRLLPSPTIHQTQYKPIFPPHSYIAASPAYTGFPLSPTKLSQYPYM
Sequence of Tyrosine-protein kinase Fyn (Homo sapiens) (P06241 2-537 limits assumed): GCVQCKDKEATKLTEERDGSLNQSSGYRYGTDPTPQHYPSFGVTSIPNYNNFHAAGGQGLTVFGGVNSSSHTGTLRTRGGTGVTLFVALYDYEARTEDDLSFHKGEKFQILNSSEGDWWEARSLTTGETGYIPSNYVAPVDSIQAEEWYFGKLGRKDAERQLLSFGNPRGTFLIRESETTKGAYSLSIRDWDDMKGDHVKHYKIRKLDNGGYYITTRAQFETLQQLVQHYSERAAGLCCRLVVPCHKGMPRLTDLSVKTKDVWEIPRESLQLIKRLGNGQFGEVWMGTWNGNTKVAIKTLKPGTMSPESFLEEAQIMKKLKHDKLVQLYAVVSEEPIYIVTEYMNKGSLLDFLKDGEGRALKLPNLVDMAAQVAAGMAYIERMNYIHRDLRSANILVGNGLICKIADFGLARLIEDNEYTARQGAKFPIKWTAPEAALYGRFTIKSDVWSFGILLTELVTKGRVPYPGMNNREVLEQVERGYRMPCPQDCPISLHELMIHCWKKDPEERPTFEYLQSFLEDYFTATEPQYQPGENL
Sequence of Vascular endothelial growth factor receptor 3 (Homo sapiens) (P35916 whole entry): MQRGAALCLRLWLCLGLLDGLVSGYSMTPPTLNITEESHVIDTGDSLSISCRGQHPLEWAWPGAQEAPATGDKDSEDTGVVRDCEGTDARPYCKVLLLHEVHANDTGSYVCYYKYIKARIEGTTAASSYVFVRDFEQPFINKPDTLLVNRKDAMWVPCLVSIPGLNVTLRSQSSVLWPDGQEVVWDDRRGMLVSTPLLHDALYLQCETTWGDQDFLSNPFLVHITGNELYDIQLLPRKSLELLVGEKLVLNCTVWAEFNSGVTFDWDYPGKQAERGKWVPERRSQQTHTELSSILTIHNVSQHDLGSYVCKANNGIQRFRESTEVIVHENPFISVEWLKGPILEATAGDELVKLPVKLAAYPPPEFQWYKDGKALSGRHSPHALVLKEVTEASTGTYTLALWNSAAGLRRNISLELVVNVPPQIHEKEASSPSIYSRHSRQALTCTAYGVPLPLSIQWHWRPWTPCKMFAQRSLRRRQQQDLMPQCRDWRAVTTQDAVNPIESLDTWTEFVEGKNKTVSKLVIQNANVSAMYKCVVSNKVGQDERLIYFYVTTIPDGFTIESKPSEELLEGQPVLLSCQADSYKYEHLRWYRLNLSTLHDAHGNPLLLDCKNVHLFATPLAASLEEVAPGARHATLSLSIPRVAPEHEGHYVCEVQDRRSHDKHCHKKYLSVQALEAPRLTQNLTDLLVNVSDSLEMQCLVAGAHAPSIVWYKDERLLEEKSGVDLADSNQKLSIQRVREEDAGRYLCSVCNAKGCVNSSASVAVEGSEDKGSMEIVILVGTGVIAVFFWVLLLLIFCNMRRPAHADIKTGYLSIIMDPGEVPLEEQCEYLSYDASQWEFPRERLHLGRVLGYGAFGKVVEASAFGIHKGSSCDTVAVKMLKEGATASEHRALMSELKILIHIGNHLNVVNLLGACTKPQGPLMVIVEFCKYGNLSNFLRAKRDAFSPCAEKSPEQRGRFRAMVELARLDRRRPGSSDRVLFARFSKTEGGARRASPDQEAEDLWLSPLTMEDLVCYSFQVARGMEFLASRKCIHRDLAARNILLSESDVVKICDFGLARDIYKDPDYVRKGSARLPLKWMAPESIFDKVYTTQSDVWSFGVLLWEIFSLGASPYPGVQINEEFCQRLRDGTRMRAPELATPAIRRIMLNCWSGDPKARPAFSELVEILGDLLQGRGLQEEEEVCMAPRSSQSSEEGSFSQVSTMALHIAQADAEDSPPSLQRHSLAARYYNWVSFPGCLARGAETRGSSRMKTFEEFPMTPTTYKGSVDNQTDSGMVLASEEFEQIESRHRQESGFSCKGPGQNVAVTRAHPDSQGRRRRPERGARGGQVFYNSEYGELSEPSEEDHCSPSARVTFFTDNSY

Turning to `CN(C)CCCn1cc(C2=C(c3c[nH]c4ccccc34)C(=O)NC2=O)c2ccccc21`, the residual activity in assay [1] came to 50%; in [2], 30%; in assay [3] it was 102%; in assay [4], 70%; in [5], 75%; in assay [6], 22%. Also, the residual activity is 9% in assay [7]; 32% in assay [8]; 58% in [9]; 7% in [10]; 18% in [11]; 2% in assay [12]. In addition, the residual activity in [13] came out at 24%; in assay [14] it was 3%; in assay [15], 90%; in assay [16], 53%; in [17] it was 69%; in [18], 21%. The residual activity in assay [19] was 87%.
Take `O=[N+]([O-])c1ccc(-c2nc(-c3ccc(F)cc3)c(-c3ccncc3)[nH]2)cc1`: the residual activity turned out to be 71% in [20]; 81% in assay [1]; 54% in [2]; 82% in assay [3]; 70% in assay [4]; 99% in [5]. Besides, the residual activity in assay [6] was found to be 91%; in assay [7], 105%; in assay [8] it was 94%; in assay [9] it was 108%; in assay [10] it was 92%; in [11], 99%. Moreover, the residual activity in assay [12] amounted to 84%; in assay [13], 73%; in assay [14] it was 83%; in assay [15], 111%; in [17], 107%; in assay [18], 100%. For the same compound, the residual activity in [19] was 110%.
With `C[C@@H](N)[C@H]1CC[C@H](C(=O)Nc2ccncc2)CC1`, the residual activity in [20] stood at 104%; in assay [1] it was 98%; in assay [2] it was 110%; in [3], 111%; in assay [4], 112%; in assay [6], 88%. The residual activity in assay [7] is 90%; in assay [8], 106%; in [9] it was 97%; in assay [10], 89%; in assay [11], 75%; in assay [12] it was 68%. Moreover, the residual activity amounted to 105% in [13]; 84% in assay [14]; 102% in assay [15]; 109% in assay [16]; 103% in assay [17]; 101% in assay [18]. In addition, the residual activity in assay [19] turned out to be 91%.
In the case of `Cc1cc(Nc2nc(-c3ccccc3)nc3ccccc23)n[nH]1`, the residual activity in assay [20] is 1%; in [1], 4%; in assay [2], 0%; in assay [3] it was 2%; in [4], -2%; in assay [5], 38%. Further, the residual activity in assay [6] was determined as 6%; in [8] it was 65%; in [9], 55%; in assay [10] it was 14%; in [11], 9%; in [12] it was 3%. The residual activity in [13] was determined as 20%; in [14], 10%; in assay [15] it was 95%; in assay [16], 35%; in [17], 64%; in assay [18], 13%.
On to `Ic1cccc(CSc2nnc(-c3ccncc3)o2)c1`, for which the residual activity in assay [20] was found to be 15%; in [1], 71%; in assay [2], 53%; in assay [3] it was 71%; in assay [4], 84%; in assay [5] it was 49%. The residual activity was 35% in [6]; 89% in assay [7]; 83% in assay [8]; 88% in assay [9]; 76% in [10]; 32% in assay [11]. Besides, the residual activity is 10% in [12]; 43% in assay [13]; 33% in assay [14]; 101% in assay [15]; 91% in [16]; 76% in assay [17]. Also, the residual activity in assay [18] was determined as 54%; in [19], 96%.
For the compound `Nc1cccc(-c2cc3c(Oc4cccc(O)c4)ncnc3[nH]2)c1`, the residual activity in assay [20] is 0%; in assay [1] it was 3%; in [2], -1%; in assay [3], 0%; in [4], -2%; in assay [5] it was 42%. Further, the residual activity worked out at 8% in assay [6]; 93% in assay [7]; 93% in assay [8]; 92% in [9]; 91% in [10]; 27% in assay [11]. Moreover, the residual activity worked out at 3% in assay [12]; 22% in assay [13]; 6% in [14]; 95% in assay [17]; 54% in assay [18].
Consider `COc1cc2ncnc(Nc3ccc(NC(=O)c4ccccc4)cc3)c2cc1OC`, for which the residual activity was 14% in assay [20]; 84% in [1]; 79% in [2]; 100% in assay [3]; 48% in assay [4]; 70% in [6]. The residual activity in assay [7] is 89%; in assay [8], 94%; in assay [9], 110%; in assay [10], 95%; in assay [13], 97%; in assay [14] it was 104%. Besides, the residual activity turned out to be 102% in assay [15]; 97% in [16]; 99% in assay [17]; 87% in assay [18]; 101% in [19].

The values above are taken from ChEMBL document CHEMBL2218924, “A broad activity screen in support of a chemogenomic map for kinase signalling research and drug discovery” (Biochem J, 2013).
